Laboratory results from the supplement of paper PMC6522484.
Values joined by “and” are separate entries in the source; they are usually repeats but may differ in a detail not shown here. Equal values may be shown once. ± gives the standard deviation of the averaged measurements.

What was measured:
[1] = test system: DLD1; experiment: cell viability (CellTiter-Glo) relative to plate median (fraction of plate median); higher = more viable cells; details: 5 µM; treatment time 24 h; reporter: 7TFP
Method in brief: (§1)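 On parallel plates, a Tecan F500 reader recorded either firefly luciferase or CellTiterGlo luminescence. The plates held colorectal cancer cells stably transduced with lentiviral TCF/Wnt firefly luciferase reporters (7TFP or TCF4/Wnt), seeded in 384-well format and treated 24 h later with library compounds at a final 5 µM for 24 h. Per-well signals were normalised to the plate median (webcellHTS2, additive, no log transformation), and two independent replicates were averaged.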

[2] = test system: HCT116; experiment: as above; details: 5 µM; treatment time 24 h; reporter: TCF4/Wnt
Method in brief: as §1

[3] = test system: SW480; experiment: as above; details: 5 µM; treatment time 24 h; reporter: 7TFP
Method in brief: as §1

[4] = test system: DLD1; experiment: TCF/Wnt firefly luciferase reporter signal relative to plate median (fraction of plate median); higher = higher Wnt reporter signal; details: 5 µM; treatment time 24 h; reporter: 7TFP
Method in brief: as §1

[5] = test system: SW480; experiment: as above; details: 5 µM; treatment time 24 h; reporter: 7TFP
Method in brief: as §1

Row | Compound | cell viability [1] | cell viability [2] | cell viability [3] | TCF/Wnt firefly luciferase reporter signal [4] | TCF/Wnt firefly luciferase reporter signal [5]
1 | OC1=Cc2c(O)cc(O)cc2OC1(O)c1ccc(O)c(O)c1 (stereo not given) | 0.963 ± 0.053 | 1.07 ± 0.17 | 0.943 ± 0.044 | 0.923 ± 0.07 | 0.9795 ± 0.0021
2 | CS(=O)(=O)CCCCN=C=S | 0.722 ± 0.18 | 0.8885 ± 0.00071 | 0.83 ± 0.03 | 0.83 ± 0.067 | 0.867 ± 0.12
3 | CO/N=C1\CN(c2nc3c(cc2F)c(=O)c(C(=O)O)cn3C2CC2)CC1CN (stereo not given) | 1.04 ± 0.06 | 1.09 ± 0.057 | 0.995 ± 0.021 | 0.971 ± 0.11 | 1.06 ± 0.042
4 | Cc1c(C)c2c(c(C)c1O)CCC(C)(COc1ccc(CC3SC(=O)NC3=O)cc1)O2 (stereo not given) | 1.05 ± 0.085 | 1.04 ± 0.071 | 1.06 ± 0.021 | 0.942 ± 0.11 | 1.04 ± 0.021
5 | CNc1ccccc1C(=O)N1CCc2c([nH]c3ccccc23)C1=O | 1.03 ± 0.043 | 0.996 ± 0.1 | 0.994 ± 0.0085 | 1.14 | 1.09 ± 0.14
6 | C/N=C(/NC#N)NCCSCc1csc(NC(=N)N)n1 | 1 ± 0.068 | 0.975 ± 0.078 | 1.01 ± 0.014 | 1.12 ± 0.021 | 1.11 ± 0.064
7 | Nc1ccc(S(=O)(=O)Nc2ncccn2)cc1 | 0.92 ± 0.032 | 1.04 ± 0.069 | 0.9685 ± 0.0021 | 1.05 ± 0.14 | 1.01 ± 0.083
8 | Nc1c2c(nc3ccccc13)CCCC2 | 1.04 | 0.997 ± 0.018 | 0.946 ± 0.014 | 0.999 ± 0.016 | 0.943 ± 0.015
9 | Oc1ncnc2[nH]ncc12 | 0.939 ± 0.063 | 1.05 ± 0.12 | 1.07 ± 0.057 | 1.03 | 0.961 ± 0.11
10 | FC(F)(F)COCC(F)(F)F | 0.944 ± 0.047 | 0.922 ± 0.041 | 0.99 ± 0.029 | 0.762 ± 0.016 | 0.825 ± 0.1
11 | Cc1c(N(C)C)c(=O)n(-c2ccccc2)n1C | 0.898 ± 0.025 | 0.981 ± 0.13 | 0.991 ± 0.069 | 1.1 ± 0.028 | 0.821 ± 0.057
12 | O=C(CCc1ccc(O)cc1)c1c(O)cc(O)cc1O[C@@H]1OC(CO)[C@@H](O)[C@@H](O)C1O (stereo not given in full) | 1.07 ± 0.064 | 1.01 ± 0.016 | 1.03 ± 0.021 | 0.909 ± 0.033 | 1.06 ± 0.092
13 | O=C1C(O)=C(O)C(=O)C(O)=C1O | 0.96 ± 0.03 | 0.997 ± 0.1 | 0.944 ± 0.015 | 0.829 ± 0.011 | 0.822 ± 0.056
14 | Nc1nc2c(ncn2[C@H]2C[C@H](O)[C@@H](CO)O2)c(=O)[nH]1 [Desoxyguanosin] | 1 ± 0.013 | 1.01 ± 0.11 | 1.004 ± 0.0078 | 0.989 ± 0.016 | 0.997 ± 0.018
15 | OCC(O)CN1CCN(c2ccccc2)CC1 (stereo not given) | 0.979 ± 0.058 | 0.995 ± 0.035 | 0.964 ± 0.033 | 0.83 ± 0.029 | 0.9255 ± 0.005
16 | CC1=C(CCC(=O)O)c2cc3nc(cc4[nH]c(cc5[nH]c(cc1n2)c(C)c5C(C)O)c(C)c4C(C)O)C(C)=C3CCC(=O)O (stereo not given) | 1.01 ± 0.015 | 0.909 ± 0.11 | 0.964 ± 0.0099 | 1.01 ± 0.13 | 1.02 ± 0.16
17 | C[C@]12CCC[C@H](O1)c1c(cc3c(c1O)C(=O)c1c(O)cc(O)cc1C3=O)O2 [Averufin (Isoform A, Compound ID 7507)] | 1.01 ± 0.12 | 1.05 ± 0.14 | 1.04 ± 0.088 | 0.896 ± 0.16 | 0.972 ± 0.083
18 | CC(=O)O[C@H]1CC[C@]2(C)C3=CC(=O)[C@@]4(C)C(C[C@@H]5OC6(OCC(C)CC6Br)[C@@H](C)[C@@H]54)C3CC[C@H]2C1 (stereo partly drawn) [3beta-ACETOXY-23-BROMO-ISOALLOSPIROST-9 (11)-ENE-12-ONE] | 1.04 ± 0.042 | 1.11 ± 0.092 | 1.03 ± 0.05 | 1.12 ± 0.099 | 1.1 ± 0.035
19 | C=C1CC[C@H](O)C/C1=C/C=C1\CCC[C@]2(C)[C@@H]([C@H](C)/C=C/[C@H](C)C(C)C)CC[C@@H]12 | 0.982 ± 0.054 | 0.995 ± 0.11 | 0.954 ± 0.016 | 1.07 ± 0.16 | 1.09 ± 0.014
20 | O=C1O[C@H]([C@@H](O)CO)C(O)=C1O | 0.983 ± 0.024 | 1.02 ± 0.12 | 1.01 ± 0.035 | 0.87 ± 0.069 | 0.969 ± 0.073
21 | CSc1ccc2c(c1)N(CCC1CCCCN1C)c1ccccc1S2 (stereo not given) | 1.01 ± 0.048 | 1.02 ± 0.076 | 1.115 ± 0.0071 | 0.928 ± 0.039 | 0.895 ± 0.1
22 | C=C1C(=O)O[C@H]2[C@H]1CC/C(C)=C/CC[C@@]1(C)O[C@@H]21 | 0.84 ± 0.12 | 0.998 ± 0.017 | 0.886 ± 0.044 | 0.825 ± 0.096 | 0.836 ± 0.049
23 | N[C@@H](CC(=O)N1CCn2c(nnc2C(F)(F)F)C1)Cc1cc(F)c(F)cc1F | 1.09 ± 0.042 | 0.997 ± 0.061 | 0.963 ± 0.041 | 0.95 ± 0.069 | 0.935 ± 0.081
24 | Cc1ccc(/C(=C\CN2CCCC2)c2ccccn2)cc1 | 0.984 ± 0.037 | 0.968 ± 0.088 | 0.945 ± 0.048 | 0.886 ± 0.064 | 0.956 ± 0.091
25 | CCc1cccc2c3c([nH]c12)C(CC)(CC(=O)O)OCC3 (stereo not given) | 0.949 ± 0.073 | 0.957 ± 0.089 | 0.921 ± 0.025 | 1.04 ± 0.021 | 1.08 ± 0.035
26 | Nc1ccc(S(=O)(=O)Nc2ccccn2)cc1 | 0.971 ± 0.11 | 0.949 ± 0.067 | 0.981 ± 0.055 | 1.12 ± 0.028 | 0.915 ± 0.076
27 | C=C1C[C@H]2[C@@H]3C=C(C)C4=CC(=O)CC[C@]4(C)[C@H]3CC[C@]2(C)[C@@]1(OC(C)=O)C(C)=O | 0.99 ± 0.042 | 1 ± 0.11 | 1.01 | 0.986 ± 0.076 | 0.902 ± 0.094
28 | O=C(O)CCCc1ccccc1 | 1.03 and 0.95 | 0.968 and 0.85 | 0.993 and 1 | 1.15 and 1.08 | 1.01 and 1.04
